This is a sample that favours compounds with a hit; in the whole collection about 28% have one here.
CYP2C9 inhib = human CYP2C9 inhibition. CYP2C9 Supersomes, luciferin-H conversion, luminescence. inhibition, % at 5 µM. 20% of 96,000 active. AID 777;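 active = blocking of liver enzyme CYP2C9 beyond about 50% at 5 µM, limit read from the data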
DAT uptake mod = human DAT dopamine uptake with cocaine, either direction | LLC-PK1 hDAT cells, [14C]-dopamine uptake with cocaine IC80; actives deviate in either direction | 1.3% of 110,000 active | Q01959 | B-score at 10 µM;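 active = Z score or B-score, a plate-position-corrected score, falls beyond the plate's 99.7% confidence bounds, in either direction; inactive = both scores lie inside the 99.7% bounds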;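 note: scored against the spread of the other compound wells on the same plate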
CYP2C19 activ = activators of human cytochrome P450 2C19; P33261; recombinant CYP2C19, luciferin-H EGE luminescence; active compounds read high; 0 = fully inhibited enzyme, 1 = untreated enzyme; 96,000 tested, under 10 active; activation factor at 5 µM;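 active = activation factor of at least 2 at 5 µM in the primary screen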;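 note: 0 = wells with 2.5 mM tranylcypromine and 1 = vehicle-only wells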
D1 mod = allosteric modulators of human D1 dopamine receptor; P21728; HEK293 D1, CRE-luciferase, dopamine EC30 potentiation; actives deviate in either direction; B-score at 10 µM; 5.9% of 58,000 active; AID 641;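 active = luminescence count or its row- and column-corrected plate score outside the 99.7% band of the plate's sample wells, on either side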
Target sequence (P21728 whole entry, looked up): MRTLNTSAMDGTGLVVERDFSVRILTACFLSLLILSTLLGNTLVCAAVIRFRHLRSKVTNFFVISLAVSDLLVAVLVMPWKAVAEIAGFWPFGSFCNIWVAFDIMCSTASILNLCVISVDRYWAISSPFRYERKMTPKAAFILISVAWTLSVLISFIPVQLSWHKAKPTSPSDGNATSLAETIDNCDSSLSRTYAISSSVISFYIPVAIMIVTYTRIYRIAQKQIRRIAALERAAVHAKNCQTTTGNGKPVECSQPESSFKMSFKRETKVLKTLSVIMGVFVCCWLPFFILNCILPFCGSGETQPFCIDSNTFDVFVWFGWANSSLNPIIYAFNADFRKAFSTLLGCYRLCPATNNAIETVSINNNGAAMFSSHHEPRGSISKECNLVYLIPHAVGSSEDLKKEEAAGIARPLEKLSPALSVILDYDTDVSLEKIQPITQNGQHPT
CYP2C9 act = activators of human CYP2C9; P11712; recombinant CYP2C9, luciferin-H conversion, luminescence; active compounds read high; factor 1 = untreated enzyme, 0 = blocked; activation factor at 5 µM; 1.4% of 96,000 active;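 active = activation factor of 2 or more for CYP2C9 at a 5 µM dose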;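 note: 0 = sulfaphenazole-blocked wells and 1 = vehicle-only wells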
CYP2C19 inh = blocks human cytochrome P450 2C19; P33261; CYP2C19 Supersomes, luciferin-H EGE luminescence, 30 min; inhibition, % at 5 µM; 21% of 96,000 active; AID 778;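 active = CYP2C19 inhibition above a set limit at 5 µM in the primary screen, cut at about 50% in these data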;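 note: plate controls were negative control wells for no effect and 2.5 mM tranylcypromine positive control for full effect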
Starred values were filed as active, the others as inactive; nt = no result shown.

SMILES	CYP2C9 inhib	DAT uptake mod	CYP2C19 activ	D1 mod	CYP2C9 act	CYP2C19 inh
CS(=O)(=O)N(CC(=O)N1CCCC1)c1cccc(Cl)c1	6.4	-0.9	0.4	-0.226	0.9	56.8*
O=C(Nc1ccccc1)N1CCCC(c2nc(-c3ccc(F)cc3)no2)C1 (stereo not drawn)	47.6	1.52	0.6	nt	0.5	35.7
N#Cc1nc(Cc2cccc3ccccc23)oc1NCCN1CCOCC1	-7.6	1.24	1.1	nt	1.1	-10.8
Cc1ccccc1CN1CCN(S(=O)(=O)c2ccc(F)cc2)CC1	nt	-0.169	nt	-0.00438	nt	nt
COc1cc(OC)cc(C(=O)NCCOc2ccccc2)c1	13.6	-0.719	0.4	nt	0.9	62.3*
COC(=O)c1cc2ccccc2c(=O)s1	-42.3	-1.27	0.4	3.21	1.4	61.1*
O=C(N/N=C/c1ccc2c(c1)OCO2)C1COc2ccccc2O1 (stereo not drawn)	8.2	-0.225	0.9	nt	0.9	6.5
Cc1nn(Cc2ccc(C(=O)N3c4ccc(F)cc4CCC3C)o2)c(C)c1Br (stereo not drawn)	47.8	3.33*	0.1	0.0659	0.5	87.3*
N#Cc1c2n(c(=S)n(-c3ccccn3)c1=O)CCCCC2	8.3	-0.0139	1	-0.199	0.9	2.4
CC(C)(C)NS(=O)(=O)c1ccc(OCC(=O)NCCC2=CCCCC2)cc1	84.4*	0.488	0.1	nt	0.2	85.1*
O=C(Nc1ccc2c(c1)C(=O)N(CC1CCCO1)C2=O)c1ccc(Cl)c(Cl)c1 (stereo not drawn)	25.5	nt	1.3	nt	0.7	-27.0
CS(=O)(=O)N(CC(=O)Nc1ccc2c(c1)OCCO2)c1ccc2c(c1)OCO2	57.6*	-0.0955	0.1	-0.427	0.4	87.8*
Cc1ccc(C(c2nnnn2Cc2cccs2)N2CCN(Cc3ccc4c(c3)OCO4)CC2)cc1 (stereo not drawn)	39.8	0.122	0.4	-1.62	0.6	61.5*
Cc1cc(NC(=O)CSc2n[nH]c(CC(C)C)n2)no1	16.5	0.465	0.8	0.197	0.8	17.7
COc1cc(C)c(Cl)cc1S(=O)(=O)NCc1ccco1	-100.2	1.1	0	nt	2*	97.6*
CCOC(=O)c1sc(NC(=O)CSc2nnc(Cc3ccccc3)o2)c(C#N)c1C	90.4*	nt	0.7	0.99	0.1	28.5
COc1ccc(Cn2cc(F)c(=O)n(CCC(C)C)c2=O)cc1[N+](=O)[O-]	34.3	0.755	0.8	nt	0.7	20.1
COc1cccc(-c2cc(C(=O)Nc3nc4ccccc4s3)c3ccccc3n2)c1	50.6*	0.631	0.8	nt	0.5	21.5
CCC(C)[C@H](Nc1nc(-c2ccccc2)nc2c1oc1ccccc12)C(=O)O (stereo partly drawn)	2.3	2.89	1	nt	1	3.4
Cc1cc(Cl)c(S(=O)(=O)Nc2ccc(Cl)cn2)cc1OCC(N)=O	nt	-0.727	nt	nt	nt	nt
Cc1ccc(S(=O)(=O)N2CCN(S(=O)(=O)N3CCCCC3)CC2)c(C)c1	-10.7	0.659	0.8	1.19	1.1	17.1
COc1ccc(S(=O)(=O)N2CCC(C(=O)N3CCCCC3)CC2)cc1Cl	20.3	1.49	0.1	nt	0.8	92.1*
CCCc1cc(=O)[nH]c(SCCOc2ccc(OCC)cc2)n1	32.4	0.109	0.7	nt	0.7	26.5
Cc1oc(C(=O)O)cc1COc1cccc2cccnc12	-16.1	-1.31	1	-0.392	1.2	-0.5
COc1ccc(Cn2nnnc2CN2CCc3ccccc32)cc1	91.9*	-0.0766	0	0.447	0.1	99.0*
SMILES	CYP2C9 inhib	DAT uptake mod	CYP2C19 activ	D1 mod	CYP2C9 act	CYP2C19 inh
NS(=O)(=O)c1ccc(S(=O)(=O)NCCc2ccccc2)cc1	11.8	-0.0423	0.2	-0.162	0.9	85.0*
O=C(c1cc(C2CC2)on1)N1CCN(c2ccccc2)CC1	52.3*	1.2	0.1	nt	0.5	90.6*
O=C(c1ccc(N2CCNCC2)cc1)c1cccnc1	-12.0	-1.27	1	0.119	1.1	-4.8
CCNc1nc(N)c(C(=C(C#N)C#N)c2ccccc2)s1	31.1	1.35	0.9	nt	0.7	12.7
CC(C)(NO)/C(=N\O)c1ccc(Cl)cc1	16.7	-0.971	0.9	nt	0.8	9.8
CCCSc1nc2c(c(=O)n1-c1ccc(OCC)cc1)SCC2	-12.5	-0.0798	1.1	nt	1.1	-8.3
Cc1nn(CCc2n[nH]c(=S)n2-c2cccc(Cl)c2)c(C)c1[N+](=O)[O-]	22.3	0.388	0.4	nt	0.8	56.6*
CCn1c(SC)nnc1-c1c[nH]c2ccccc12	4.3	1.18	0.3	-0.406	1	72.4*
COc1ccc(OCCCC(=O)NCC(C)C)cc1	18.7	1.23	0.6	nt	0.8	42.4
Cc1[nH]c2ccccc2c1Cc1nnc(SCC(=O)NCc2ccco2)o1	-157.7	-0.551	0.5	0.934	2.6*	46.7
Cc1ccc(-n2c(-c3ccco3)nc3nc4ccccc4nc32)cc1F	-1.1	nt	1.1	nt	1	-7.1
Cc1nn(C)cc1/C=N/NC(=O)c1ccc2c(c1)OCO2	6.8	0.861	1	nt	0.9	4.2
Nc1nc(-c2nc3ccccc3[nH]2)cs1	20.2	0.445	0.6	-2.76*	0.8	40.6
O=C1C(=O)N(CCCn2ccnc2)C(c2cccnc2)/C1=C(/O)c1ccc(Cl)cc1 (stereo not drawn)	nt	nt	nt	-0.461	nt	nt
CCN(CC)C(=O)Cn1cnc2sc(C(=O)Nc3cc(OC)c(OC)c(OC)c3)c(C)c2c1=O	92.4*	0.0131	0.2	nt	0.1	79.3*
Fc1ccc(Oc2cc(N3CCOCC3)nc(-c3ccccc3)n2)c(F)c1	-8.8	-1.66	1	nt	1.1	1.2
O=C(Nc1nncs1)c1c(F)c(F)c(F)c(F)c1F	3.8	-1.23	0.8	-0.0653	1	16.7
O=C(NCc1ccco1)c1ccccc1Nc1ccc(F)cc1	67.0*	0.237	0.1	0.518	0.3	89.4*
CCN(CC)S(=O)(=O)c1ccc(NC(=O)Cn2cnc3ccccc3c2=O)cc1	67.2*	2.18	0.6	0.00833	0.3	44.2
CC(=O)N1CCc2cc(Br)cc(S(=O)(=O)NCC3CCCO3)c21 (stereo not drawn)	-5.0	0.0697	0.8	0.00475	1.1	24.5
NC(=O)CN1CCOCCOCCN(CC(N)=O)CCOCC1	55.3*	-0.477	1.3	nt	0.4	-27.0
COc1ccc2cc(C(=O)N3CCCCCC3)sc(=O)c2c1OC	-42.5	0.353	0.9	0.0148	1.4	13.6
CC1(c2cnc(Nc3ccccc3)s2)CCC(=O)O1 (stereo not drawn)	-105.1	-0.293	0.7	nt	2.1*	31.0
CCOc1ccc(-c2nnc(-c3ccccc3)n2-c2ccccc2)cc1	65.2*	-0.166	0.7	nt	0.3	27.8
Cc1cc(C(F)(F)F)nn1CC(=O)N(C)C1CCCCC1	nt	-0.551	nt	nt	nt	nt
